AGP1-GFP MLPCN: modulators of TOR pathway AGP1-GFP in S. cerevisiae; AID 2066; S. cerevisiae AGP1-GFP multiplex flow cytometry, 3 h; GFP as percent of DMSO wells; actives 0.02% (n = 320,000); GFP response vs DMSO, % at 10 µM;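 active means GFP response relative to DMSO above a set limit, near screen average plus 3 SD, cut at about 150% in these data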;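 further: median GFP channel fluorescence of the gated AGP1 strain per well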
RPL19A TOR yeast: alters RPL19A-GFP fluorescence in TOR pathway yeast screen. S. cerevisiae RPL19A-GFP strain, flow cytometry, 3 h; stronger effect = lower value. percent response vs DMSO, % at 10 µM. actives 0.3% (n = 330,000). AID 2025;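 active means percent response vs DMSO below 50%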;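 further: median channel GFP fluorescence of the barcoded RPL19A-GFP strain; ratio of sample median GFP to plate DMSO average so 100% = DMSO; lower means less RPL19A-GFP as with rapamycin TOR inhibition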
MEP2 TOR yeast: modulators of TOR pathway MEP2-GFP in S. cerevisiae; S. cerevisiae MEP2-GFP strain, flow cytometry GFP, 3 h; 100% = DMSO control level; GFP response vs DMSO, % at 10 µM; actives 0.51% (n = 330,000); AID 2016;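 active means GFP response versus DMSO above a set limit, roughly screen mean plus 3 SD, cut at about 180% in these data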;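 further: median GFP fluorescence of the barcode-gated MEP2-GFP cells per well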
LAP4-GFP MLPCN: modulators of TOR pathway LAP4-GFP in S. cerevisiae | AID 2023 | GFP response vs DMSO, % at 10 µM | actives 0.34% (n = 320,000) | S. cerevisiae LAP4-GFP multiplex, flow cytometry GFP, 3 h; median GFP as percent of DMSO wells;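 active means GFP response vs DMSO above a set limit, about the screen mean plus 3 SD, cut at about 150% in these data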
VLA-4 inh: inhibition in a human VLA-4 binding assay | P13612 | VLA-4 expressing cells, ligand binding flow cytometry | inhibition, % (about 7 µM as worked out from the volumes in the protocol) | actives 0.2% (n = 330,000) | AID 2557; in the data active means inhibition above about 50%
Target sequence (P13612 whole entry, looked up): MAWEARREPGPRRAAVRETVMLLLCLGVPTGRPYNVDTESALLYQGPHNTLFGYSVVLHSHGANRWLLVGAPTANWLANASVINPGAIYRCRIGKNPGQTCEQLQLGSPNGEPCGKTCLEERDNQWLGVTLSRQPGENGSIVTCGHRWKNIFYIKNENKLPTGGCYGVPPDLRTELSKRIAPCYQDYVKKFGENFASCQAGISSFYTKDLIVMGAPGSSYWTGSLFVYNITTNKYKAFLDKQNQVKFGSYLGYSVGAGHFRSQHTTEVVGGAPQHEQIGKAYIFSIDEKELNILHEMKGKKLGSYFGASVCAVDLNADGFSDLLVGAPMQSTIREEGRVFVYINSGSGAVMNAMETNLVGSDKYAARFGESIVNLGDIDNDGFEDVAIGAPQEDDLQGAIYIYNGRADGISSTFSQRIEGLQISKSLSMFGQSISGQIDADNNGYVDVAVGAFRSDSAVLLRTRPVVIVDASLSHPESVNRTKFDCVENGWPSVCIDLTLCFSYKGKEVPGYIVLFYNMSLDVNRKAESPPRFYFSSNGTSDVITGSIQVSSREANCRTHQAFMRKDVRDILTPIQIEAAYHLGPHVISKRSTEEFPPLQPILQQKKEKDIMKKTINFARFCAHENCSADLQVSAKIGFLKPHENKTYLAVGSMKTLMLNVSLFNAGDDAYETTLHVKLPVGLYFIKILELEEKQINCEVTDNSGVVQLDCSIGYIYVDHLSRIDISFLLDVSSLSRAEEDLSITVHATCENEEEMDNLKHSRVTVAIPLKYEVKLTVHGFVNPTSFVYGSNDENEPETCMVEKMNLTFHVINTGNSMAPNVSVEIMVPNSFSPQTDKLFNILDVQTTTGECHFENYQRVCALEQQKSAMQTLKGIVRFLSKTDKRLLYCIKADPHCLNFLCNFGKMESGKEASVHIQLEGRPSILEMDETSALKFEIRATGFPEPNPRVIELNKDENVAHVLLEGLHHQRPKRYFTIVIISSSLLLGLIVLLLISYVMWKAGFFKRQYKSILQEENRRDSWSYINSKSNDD
CIT2 TOR yeast: yeast TOR pathway CIT2-GFP modulation; S. cerevisiae CIT2-GFP strain, flow cytometry, 3 h; 100 means same as DMSO wells; GFP response vs DMSO, % at 10 µM; actives 0.065% (n = 320,000);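 active means GFP response relative to DMSO above a set limit, near the screen mean plus 3 SD, cut at about 150% in these data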;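 further: ratio of well median GFP fluorescence to mean of DMSO wells on the plate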
LAP4 cherry2: yeast LAP4-GFP modulation, second cherry pick | shares compounds with LAP4-GFP MLPCN | AID 2621 | S. cerevisiae LAP4-GFP strain, flow cytometry GFP, 3 h | actives 20% (n = 590) | GFP response vs DMSO, % at 10 µM;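 active means GFP signal as percent of the solvent control above about 150%, meaning raised reporter expression, limit read from the data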;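 further: ratio of well median GFP fluorescence to plate DMSO mean so 100% = DMSO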
MEP2-GFP pick2: second confirmation of modulators of TOR reporter MEP2-GFP in yeast. shares compounds with LAP4-GFP MLPCN. S. cerevisiae MEP2-GFP strain, flow cytometry GFP, 3 h. GFP response vs DMSO, % at 10 µM. actives 10% (n = 590);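 active means GFP signal above 150% of the solvent control wells, that is a rise of more than half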;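 further: median channel GFP fluorescence of all gated yeast cells per well; ratio of median GFP to plate DMSO average so 100% = DMSO level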
RPL19A GFP CP2: second confirmation of modulators of TOR reporter RPL19A-GFP in yeast. GFP response vs DMSO, % at 10 µM. S. cerevisiae RPL19A-GFP strain, flow cytometry GFP, 3 h; stronger effect = lower value; 100% means same as DMSO wells. AID 2623. shares compounds with LAP4-GFP MLPCN. actives 3% (n = 590);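 active means under 65% GFP response relative to DMSO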;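 further: median GFP channel fluorescence per well over the all cells gate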
CIT2 GFP CP2: second confirmation of modulators of TOR reporter CIT2-GFP in yeast; shares compounds with LAP4-GFP MLPCN; S. cerevisiae CIT2-GFP strain, flow cytometry GFP, 3 h; DMSO control wells read 100%; GFP response vs DMSO, % at 10 µM; actives 8% (n = 590);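 active means GFP response vs DMSO above about 150%, limit read from the data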;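 further: median green fluorescence per well over all gated yeast cells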
AGP1-GFP pick2: reconfirmed modulator of AGP1-GFP TOR reporter in yeast; shares compounds with LAP4-GFP MLPCN; S. cerevisiae AGP1-GFP strain, flow cytometry GFP, 3 h; percent response vs DMSO, % at 10 µM; 590 tested, under 10 active; AID 2643;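 active means over 150 percent of DMSO response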;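 further: median GFP channel fluorescence over all cells without mother daughter split; sample median GFP divided by mean DMSO control so 100% equals DMSO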
s288c autofluor: counter-screen for compound autofluorescence in yeast s288c cells; AID 2757; shares compounds with LAP4-GFP MLPCN; 610 tested, under 10 active; fluorescence change (kMESF span) at 33 µM; S. cerevisiae s288c, 520 nm autofluorescence, flow cytometry, 3 h; stronger effect = higher value; zero means same as solvent-only cells;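 active means fluorescence span over the dose series, or activity score, above about 33, limit read from the data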
s288c autofl DR: counter-screen for autofluorescence of TOR hits in yeast s288c; shares compounds with LAP4-GFP MLPCN; S. cerevisiae s288c parental, compound autofluorescence, flow cytometry, 3 h; fluorescence change (span) at 33 µM; 110 tested, under 10 active; AID 488829;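 active means fluorescence change span, or the activity score built from it, above 25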
TORC1 bypass: stops wildtype yeast growth while TORC1 bypass cells still grow. AID 504456. S. cerevisiae BY4741 spot growth rating, 48-72 h; stronger effect = lower value. shares compounds with LAP4-GFP MLPCN. growth rating (0-3) at 30 µM. 120 tested, under 10 active;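 active means growth rating at most 1 for wild type yeast while the TORC1 bypass strain still grows fully, rated 3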
VLA-4 mod pick: confirmation of allosteric modulators of human VLA-4 integrin | shares compounds with VLA-4 inh | actives 2% (n = 1,300) | AID 2813 | inhibition, % at 6.7 µM | U937 cells, HUTS-21 LIBS mAb binding, flow cytometry; LDV ligand present at threefold Kd; in the data active means inhibition above about 40%;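 further: 0% = ligand without compound and 100% = no ligand background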
Numbers without * were called inactive; . = not tested or not shown. An excerpt weighted towards active compounds, which were near 1.1% of everything screened.

SMILES	AGP1-GFP MLPCN	RPL19A TOR yeast	MEP2 TOR yeast	LAP4-GFP MLPCN	VLA-4 inh	CIT2 TOR yeast	VLA-4 mod pick	others
O=S(=O)(c1ccc(F)cc1)c1snnc1-c1ccccc1	100	93	100	131	-4	.	.	LAP4 cherry2=122;MEP2-GFP pick2=96;RPL19A GFP CP2=97;CIT2 GFP CP2=108;AGP1-GFP pick2=94
COc1ccc(/C=N/NC(=O)CCc2n[nH]c(=O)[nH]c2=O)cc1O	96	102	97	93	45	96	2
Nc1nc(N)c2[nH]cnc2n1	103	100	109	102	-11	100	.
O=C1C2C3C=CC(CO)(O3)C2C(=O)N1c1ccccc1-c1ccccc1 (stereo not drawn)	78	84	111	194*	50*	77	4	s288c autofluor=4.9
COC(=O)c1cccc(-c2cc(Nc3cc(C)[nH]n3)nc(NCc3ccccc3)n2)c1	.	.	.	.	.	.	.	TORC1 bypass=3
CCCNc1nc(-c2cc(C(=O)Nc3ccccc3)on2)cc(C(C)C)n1	92	98	107	115	9	98	.	LAP4 cherry2=100;MEP2-GFP pick2=100;RPL19A GFP CP2=94;CIT2 GFP CP2=96;AGP1-GFP pick2=104
COc1ccc(N(CC(=O)Nc2cc(Cl)ccc2OC)S(=O)(=O)c2c(C)[nH]c(=O)[nH]c2=O)cc1	105	96	96	106	0	102	-5
O=C(/C=C/c1ccccc1Cl)c1cccnc1	88	92	92	88	2	86	.
COc1cc(C)nc(NS(=O)(=O)c2ccccc2Cl)n1	100	102	112	90	5	104	-1
CC(C)(C)Cc1nnc(NC(=O)c2ccc([N+](=O)[O-])cc2)s1	104	107	103	101	19	104	.
CCCn1c(SCC(=O)NC)nc2sc3c(c2c1=O)CCC3	103	100	107	96	57*	102	5
Cc1cc(C)nc(Nc2n[nH]c(COc3ccc4ccccc4c3)n2)n1	101	96	104	105	-7	93	.
COc1ccc(-c2nc(C)ncc2-c2ccccc2)c(O)c1	99	106	108	88	4	100	.
CCN1C(=O)/C(=C\C=C2/C=CC=CN2CC)SC1=S	104	101	104	102	-5	100	.
COc1ccccc1NC(=O)c1c(C)oc2c1CCCC2	.	100	97	111	93*	107	4
O=c1[nH]cnc2c1nc(SCc1ccccc1)n2C1OC(CO)C(O)C1O (stereo not drawn)	104	99	98	97	51*	98	8
N#Cc1cccc(NS(=O)(=O)c2ccccc2Cl)c1	100	100	102	96	16	98	3
CCN1CCN(Cc2ccc(NC(=O)c3cc(NC(=O)N4CCNC4=O)cc(OC)c3)cc2C(F)(F)F)CC1	84	94	89	126	55*	91	-2
CC(Oc1cc2oc(=O)c3c(c2cc1Cl)CCCC3)C(=O)NCCN1CCOCC1 (stereo not drawn)	91	98	106	89	-1	92	.
CCOc1ccccc1C(=O)N(CCC(=O)OC)c1ccccn1	93	95	90	85	-7	93	.
Cc1ccc(NC(=O)c2cc(N3C(=O)C=CC3=O)ccc2N2CCOCC2)cc1Cl	79	72	98	153*	83*	70	52*	LAP4 cherry2=162*;MEP2-GFP pick2=183*;RPL19A GFP CP2=80;CIT2 GFP CP2=145;AGP1-GFP pick2=92;s288c autofluor=1.7;s288c autofl DR=1.5;TORC1 bypass=3
COc1cccc(C(=O)Nc2ncc3c(n2)CC(C)CC3=O)c1 (stereo not drawn)	101	97	109	101	62*	100	0
COc1ccc(/C=N/NC(=O)c2cc3c(ccc4ccccc43)o2)cc1OC	90	106	98	70	5	93	.
COc1ccc(N2CCN(C(=O)COC(=O)COc3cccc(C(F)(F)F)c3)CC2)cc1	103	93	102	100	0	96	.
Cc1cc(-c2nnc(SCC(=O)Nc3ccccc3F)n2N)n[nH]1	98	95	101	96	-2	99	.
CN(C)c1ccc(N=Cc2nc(-c3ccccc3)oc2OC(=O)c2cccc(Cl)c2)cc1	103	105	99	95	-6	105	.	s288c autofluor=0.71
CCCNC(=O)CN(C1CCCCC1)S(C)(=O)=O	107	99	101	104	91*	103	9
Cc1ccc(NC(=O)COC(=O)c2ccc(-n3nc(C)cc3C)cc2)c(F)c1	97	99	96	100	2	102	.
CCN(CC(=O)Nc1ccc(Cl)c(C(F)(F)F)c1)CC(=O)NC1CCS(=O)(=O)C1 (stereo not drawn)	79	60	148	95	5	99	.	LAP4 cherry2=99;MEP2-GFP pick2=103;RPL19A GFP CP2=103;CIT2 GFP CP2=98;AGP1-GFP pick2=98
COc1cccc(N2CCN(c3ccc4nnc(CCC(=O)Nc5ccc(F)cc5F)n4n3)CC2)c1	98	96	89	84	-11	98	.

Bioassay records deposited in PubChem by NMMLSC.
